# Results: ChEMBL document CHEMBL3988442, “University of Dundee, Small-Polar-MMV Screening Library” (2021)
# For some of these results: Potency and affinity values are given separately.
# Key:
# Parameters in all cases: scale not given: direction of the effect not stated beside the values
# [1] = target: Protein translocase subunit SecA (Escherichia coli (strain K12)) (UniProt P10408); test: Assay to Identify E. coli SecA ATPase Inhibitors; assay type: functional; conditions: 30 µM
# [2] = target: T1, Ubiquitin-activating enzyme e1, putative (Leishmania donovani (strain BPK282A1)) (UniProt E9BSI1); test: Leishmania donovani Ubiquitin Activating Enzyme (LdE1); assay type: functional; conditions: 30 µM
# T1 sequence (whole entry): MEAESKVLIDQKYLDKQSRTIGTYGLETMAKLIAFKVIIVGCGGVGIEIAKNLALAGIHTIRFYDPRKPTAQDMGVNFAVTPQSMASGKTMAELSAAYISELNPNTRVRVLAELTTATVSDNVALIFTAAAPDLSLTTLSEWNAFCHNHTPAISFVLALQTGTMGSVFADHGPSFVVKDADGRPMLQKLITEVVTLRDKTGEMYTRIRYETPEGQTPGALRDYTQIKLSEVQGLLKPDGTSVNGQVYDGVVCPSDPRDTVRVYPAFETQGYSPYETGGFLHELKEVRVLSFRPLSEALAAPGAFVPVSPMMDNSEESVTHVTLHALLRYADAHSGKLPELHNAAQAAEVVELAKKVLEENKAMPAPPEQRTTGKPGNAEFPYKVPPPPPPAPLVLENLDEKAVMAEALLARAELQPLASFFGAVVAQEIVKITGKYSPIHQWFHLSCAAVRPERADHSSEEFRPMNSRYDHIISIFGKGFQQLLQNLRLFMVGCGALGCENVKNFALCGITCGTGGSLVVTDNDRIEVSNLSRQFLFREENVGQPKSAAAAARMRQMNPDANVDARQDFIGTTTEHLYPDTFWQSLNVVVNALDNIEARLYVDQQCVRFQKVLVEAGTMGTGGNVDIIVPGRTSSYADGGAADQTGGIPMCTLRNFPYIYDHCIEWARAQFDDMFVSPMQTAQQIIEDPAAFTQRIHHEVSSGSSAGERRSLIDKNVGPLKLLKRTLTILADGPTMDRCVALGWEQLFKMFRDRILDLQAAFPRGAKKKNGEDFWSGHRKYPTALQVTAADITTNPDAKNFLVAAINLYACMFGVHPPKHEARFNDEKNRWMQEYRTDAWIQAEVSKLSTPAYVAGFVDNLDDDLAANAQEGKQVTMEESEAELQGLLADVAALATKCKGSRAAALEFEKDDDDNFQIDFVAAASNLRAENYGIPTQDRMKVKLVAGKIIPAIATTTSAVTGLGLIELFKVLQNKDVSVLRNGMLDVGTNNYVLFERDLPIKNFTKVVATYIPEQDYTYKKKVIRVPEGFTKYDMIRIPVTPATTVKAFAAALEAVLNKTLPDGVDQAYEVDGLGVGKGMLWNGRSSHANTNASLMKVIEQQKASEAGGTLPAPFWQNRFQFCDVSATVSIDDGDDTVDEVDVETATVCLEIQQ
# [3] = target: AMP-activated protein kinase, AMPK (Homo sapiens) (UniProt P54646+O43741+P54619+Q9UGJ0+Q9Y478+Q13131+Q9UGI9); test: AMP-dependent Kinase enzyme assay. An in vitro enzyme assay that detects ADP turnover that is directly proportional to AMPK activity. This uses naive AMPK that is activated during the assay with MK-8722; assay type: functional; conditions: 30 µM
# [4] = target: Sialic acid-binding Ig-like lectin 9 (Homo sapiens) (UniProt Q9Y336); test: Hs-Siglec9 ALPHAscreen SOP 20170721; conditions: 10 µM
# [5] = test system: Trypanosoma cruzi; test: Trypanosoma cruzi phosphomannomutase and mannose-1-phosphate guanylyltransferase assay; assay type: functional; conditions: 10 µM
# [6] = target: T2, Arginase-2, mitochondrial (Homo sapiens) (UniProt P78540); test: in vitro enzyme assay to detect the production of urea directly proportional to the activity of Arginase II; assay type: functional; conditions: 33.3 µM; also: in the data most compounds retested in dose-response had high values
# T2 sequence (whole entry): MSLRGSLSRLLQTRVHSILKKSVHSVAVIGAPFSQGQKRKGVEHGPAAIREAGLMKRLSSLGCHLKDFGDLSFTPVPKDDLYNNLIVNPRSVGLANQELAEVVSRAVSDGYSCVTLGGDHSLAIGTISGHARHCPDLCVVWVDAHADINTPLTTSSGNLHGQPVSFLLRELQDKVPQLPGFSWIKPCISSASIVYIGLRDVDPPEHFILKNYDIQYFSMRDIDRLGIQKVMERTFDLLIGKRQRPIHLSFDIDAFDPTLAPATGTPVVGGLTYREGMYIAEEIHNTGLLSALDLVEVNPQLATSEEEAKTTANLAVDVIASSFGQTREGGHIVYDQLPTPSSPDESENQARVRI
# [7] = target: T3, Proteasome subunit beta (Trypanosoma cruzi) (UniProt O96673); test: Trypanosoma cruzi proteasome chymotrypsin-like activity (TcProtChymo) assay.; also: in the data most compounds retested in dose-response had high values; assay type: functional; conditions: 9.37 µM
# T3 sequence (whole entry): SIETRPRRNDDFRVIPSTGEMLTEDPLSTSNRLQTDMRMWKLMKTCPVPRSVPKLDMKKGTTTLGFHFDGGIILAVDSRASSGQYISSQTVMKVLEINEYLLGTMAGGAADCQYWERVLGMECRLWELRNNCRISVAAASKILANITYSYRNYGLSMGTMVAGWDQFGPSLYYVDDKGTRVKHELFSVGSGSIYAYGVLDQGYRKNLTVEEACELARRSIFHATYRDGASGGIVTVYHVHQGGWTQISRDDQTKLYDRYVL
# [8] = species: Homo sapiens; test: To identify inhibition of the IFN signalling (Jak-Stat) pathway via expression of an eGFP reporter gene under the control of an IFN-stimulated response element (ISRE) containing MxA promoter.; assay type: functional; conditions: 30 µM
# [9] = target: T4, Tyrosyl-tRNA synthetase, putative (Trypanosoma cruzi (strain CL Brener)) (UniProt Q4DSP6); test: Trypanosoma cruzi tyrosyl tRNA synthetase (TcYRS) _High Tyrosine SOP; assay type: functional; conditions: 30 µM; also: in the data most compounds retested in dose-response had high values
# T4 sequence (whole entry): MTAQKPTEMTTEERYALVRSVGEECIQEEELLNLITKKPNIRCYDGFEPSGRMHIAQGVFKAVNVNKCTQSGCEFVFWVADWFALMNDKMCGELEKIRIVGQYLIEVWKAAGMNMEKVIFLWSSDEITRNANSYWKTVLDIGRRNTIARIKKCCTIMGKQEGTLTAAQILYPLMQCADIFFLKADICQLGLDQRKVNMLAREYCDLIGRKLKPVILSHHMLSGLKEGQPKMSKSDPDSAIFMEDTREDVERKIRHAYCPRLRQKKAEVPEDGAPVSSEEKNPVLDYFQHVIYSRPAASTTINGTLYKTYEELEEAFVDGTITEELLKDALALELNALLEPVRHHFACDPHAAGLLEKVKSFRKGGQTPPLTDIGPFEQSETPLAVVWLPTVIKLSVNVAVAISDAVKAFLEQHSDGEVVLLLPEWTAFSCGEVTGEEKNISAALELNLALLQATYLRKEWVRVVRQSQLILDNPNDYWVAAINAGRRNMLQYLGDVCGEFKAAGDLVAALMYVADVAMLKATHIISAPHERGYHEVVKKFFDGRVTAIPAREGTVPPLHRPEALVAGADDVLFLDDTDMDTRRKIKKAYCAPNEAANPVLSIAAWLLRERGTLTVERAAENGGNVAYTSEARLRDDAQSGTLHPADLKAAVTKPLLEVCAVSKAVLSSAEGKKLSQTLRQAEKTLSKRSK
# [10] = target: T4, Tyrosyl-tRNA synthetase, putative (Trypanosoma cruzi (strain CL Brener)); test: Trypanosoma cruzi tyrosyl tRNA synthetase (TcYRS) SOP; assay type: functional; conditions: 30 µM
# [11] = target: Chromo domain-containing protein 1 (Saccharomyces cerevisiae (strain ATCC 204508 / S288c) (Baker's yeast)) (UniProt P32657); test: ScCHD-1 Enzyme Inhibition Assay; assay type: functional; conditions: 30 µM; also: in the data most compounds retested in dose-response had high values
# Chain of Chromo domain-containing protein 1 (Saccharomyces cerevisiae (strain ATCC 204508 / S288c) (Baker's yeast)) (P32657 whole entry, the tested form may be a part): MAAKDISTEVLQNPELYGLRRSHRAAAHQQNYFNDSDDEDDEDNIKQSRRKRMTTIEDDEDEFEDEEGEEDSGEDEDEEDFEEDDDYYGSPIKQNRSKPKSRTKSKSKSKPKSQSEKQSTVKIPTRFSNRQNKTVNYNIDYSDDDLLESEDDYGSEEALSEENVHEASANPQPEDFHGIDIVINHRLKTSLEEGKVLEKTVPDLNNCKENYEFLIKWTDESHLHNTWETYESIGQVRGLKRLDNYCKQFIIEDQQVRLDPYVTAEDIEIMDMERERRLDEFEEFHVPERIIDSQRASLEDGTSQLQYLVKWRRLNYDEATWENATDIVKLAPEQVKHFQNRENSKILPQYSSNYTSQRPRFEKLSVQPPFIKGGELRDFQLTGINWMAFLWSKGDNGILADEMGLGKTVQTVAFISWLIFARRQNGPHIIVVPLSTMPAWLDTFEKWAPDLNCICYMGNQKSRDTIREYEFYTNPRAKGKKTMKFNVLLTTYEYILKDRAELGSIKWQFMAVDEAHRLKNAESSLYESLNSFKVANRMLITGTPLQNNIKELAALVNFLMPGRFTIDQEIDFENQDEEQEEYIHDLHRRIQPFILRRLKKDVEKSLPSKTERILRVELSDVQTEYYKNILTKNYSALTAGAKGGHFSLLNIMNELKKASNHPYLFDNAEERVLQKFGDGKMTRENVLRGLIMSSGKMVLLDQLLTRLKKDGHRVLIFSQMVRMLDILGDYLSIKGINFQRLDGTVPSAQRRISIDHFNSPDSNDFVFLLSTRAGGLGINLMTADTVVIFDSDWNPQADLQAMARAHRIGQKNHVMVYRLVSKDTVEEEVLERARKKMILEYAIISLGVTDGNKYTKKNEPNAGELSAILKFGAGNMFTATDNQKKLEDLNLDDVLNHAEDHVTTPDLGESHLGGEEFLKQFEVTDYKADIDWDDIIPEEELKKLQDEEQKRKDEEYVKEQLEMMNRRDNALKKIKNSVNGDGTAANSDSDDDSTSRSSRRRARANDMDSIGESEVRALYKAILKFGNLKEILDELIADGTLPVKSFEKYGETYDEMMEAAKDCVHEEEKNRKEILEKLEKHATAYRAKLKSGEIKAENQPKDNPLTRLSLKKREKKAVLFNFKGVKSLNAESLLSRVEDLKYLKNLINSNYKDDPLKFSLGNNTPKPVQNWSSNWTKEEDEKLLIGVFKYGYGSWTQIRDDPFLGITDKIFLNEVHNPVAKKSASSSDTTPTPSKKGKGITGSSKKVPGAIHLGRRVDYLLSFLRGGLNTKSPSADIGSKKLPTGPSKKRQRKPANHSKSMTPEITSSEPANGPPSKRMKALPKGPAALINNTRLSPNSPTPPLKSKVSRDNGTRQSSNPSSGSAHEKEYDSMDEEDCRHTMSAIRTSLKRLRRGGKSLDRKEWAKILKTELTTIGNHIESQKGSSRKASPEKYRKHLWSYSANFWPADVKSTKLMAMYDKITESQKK
# Chain of Sialic acid-binding Ig-like lectin 9 (Homo sapiens) (Q9Y336 whole entry): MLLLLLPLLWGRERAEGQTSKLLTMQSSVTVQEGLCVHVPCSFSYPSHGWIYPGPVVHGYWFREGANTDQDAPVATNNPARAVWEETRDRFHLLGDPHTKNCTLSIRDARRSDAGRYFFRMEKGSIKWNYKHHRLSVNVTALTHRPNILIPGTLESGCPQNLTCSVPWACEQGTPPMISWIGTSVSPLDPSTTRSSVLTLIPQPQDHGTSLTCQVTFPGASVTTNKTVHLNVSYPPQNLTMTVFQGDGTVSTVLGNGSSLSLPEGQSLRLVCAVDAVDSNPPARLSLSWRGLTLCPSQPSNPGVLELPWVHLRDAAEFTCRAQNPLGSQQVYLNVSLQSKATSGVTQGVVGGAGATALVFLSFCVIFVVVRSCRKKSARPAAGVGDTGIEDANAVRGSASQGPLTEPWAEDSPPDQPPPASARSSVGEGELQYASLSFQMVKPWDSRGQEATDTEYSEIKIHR
# Chain of Protein translocase subunit SecA (Escherichia coli (strain K12)) (P10408 whole entry): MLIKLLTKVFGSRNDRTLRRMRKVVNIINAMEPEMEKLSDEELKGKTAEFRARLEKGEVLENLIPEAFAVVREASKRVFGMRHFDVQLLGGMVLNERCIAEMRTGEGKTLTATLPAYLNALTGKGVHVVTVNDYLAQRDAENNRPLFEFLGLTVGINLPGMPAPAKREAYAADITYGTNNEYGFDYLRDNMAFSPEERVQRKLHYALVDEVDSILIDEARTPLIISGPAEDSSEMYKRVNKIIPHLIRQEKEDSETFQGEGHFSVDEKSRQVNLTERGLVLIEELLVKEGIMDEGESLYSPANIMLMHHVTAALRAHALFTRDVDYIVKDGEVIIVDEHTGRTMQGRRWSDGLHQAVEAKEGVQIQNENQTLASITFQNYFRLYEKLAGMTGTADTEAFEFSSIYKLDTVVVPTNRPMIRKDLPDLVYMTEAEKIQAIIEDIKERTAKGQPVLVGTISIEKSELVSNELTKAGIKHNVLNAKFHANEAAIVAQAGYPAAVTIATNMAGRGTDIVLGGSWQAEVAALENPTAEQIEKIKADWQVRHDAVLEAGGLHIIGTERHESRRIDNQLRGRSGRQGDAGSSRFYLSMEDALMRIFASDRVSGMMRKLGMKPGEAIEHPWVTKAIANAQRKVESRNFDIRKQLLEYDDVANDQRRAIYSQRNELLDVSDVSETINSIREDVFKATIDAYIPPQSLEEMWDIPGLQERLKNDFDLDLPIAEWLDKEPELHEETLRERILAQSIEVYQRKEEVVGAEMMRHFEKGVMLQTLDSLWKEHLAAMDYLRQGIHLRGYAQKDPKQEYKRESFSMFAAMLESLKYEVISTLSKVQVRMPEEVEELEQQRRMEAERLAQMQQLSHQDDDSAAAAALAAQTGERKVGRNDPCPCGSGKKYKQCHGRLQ
structure (smiles),measurement,setting,value
c1cnc(N2CCOCC3(CCCN(CC4CC4)C3)C2)cn1 (stereo not drawn),Percent Effect,[1],-1.84%
same,Percent Effect,[2],5.33%
same,Percent Effect,[3],1.73%
same,Percent Effect,[4],4.28%
same,Percent Effect,[5],-1.74%
same,Percent Effect,[6],-52.5%
same,Percent Effect,[7],6.84%
same,Percent Effect,[8],-10.7%
same,Percent Effect,[9],4.17%
same,Percent Effect,[10],5%
same,Percent Effect,[11],-4.17%
CN(Cc1ncc[nH]1)S(=O)(=O)c1cccc(C(=O)N2CCOCC2)c1,Percent Effect,[1],-6.58%
same,Percent Effect,[2],5.48%
same,Percent Effect,[3],4.01%
same,Percent Effect,[4],0.744%
same,Percent Effect,[5],-1.76%
same,Percent Effect,[6],1.82%
same,Percent Effect,[7],7.1%
same,Percent Effect,[8],0.0404%
same,Percent Effect,[9],2.15%
same,Percent Effect,[10],7.5%
same,Percent Effect,[11],-7.89%
O=C(c1ccc(-n2ccnc2)nc1)N1CCCC(n2cccn2)C1 (stereo not drawn),Percent Effect,[1],-0.548%
same,Percent Effect,[2],7.89%
same,Percent Effect,[3],-2.37%
same,Percent Effect,[4],3.05%
same,Percent Effect,[5],-2.63%
same,Percent Effect,[6],7.28%
same,Percent Effect,[7],-0.501%
same,Percent Effect,[8],15.7%
same,Percent Effect,[9],5.39%
same,Percent Effect,[10],9.76%
same,Percent Effect,[11],0.587%
CC(C)CN1CCc2[nH]cnc2C12CCN(C(=O)c1cccnc1)CC2,Percent Effect,[1],-8.51%
same,Percent Effect,[2],0%
same,Percent Effect,[3],-4.57%
same,Percent Effect,[4],3.2%
same,Percent Effect,[5],-3.99%
same,Percent Effect,[6],-1.56%
same,Percent Effect,[7],14.3%
same,Percent Effect,[8],12.4%
same,Percent Effect,[9],-3.83%
same,Percent Effect,[10],-6.17%
same,Percent Effect,[11],-6.87%
CCN1CCN(C2CCN(Cc3c(C)noc3C)CC2)C1=O,Percent Effect,[1],-8.32%
same,Percent Effect,[2],15.2%
same,Percent Effect,[3],-5.02%
same,Percent Effect,[4],13.7%
same,Percent Effect,[5],4.44%
same,Percent Effect,[6],-0.38%
same,Percent Effect,[7],6.8%
same,Percent Effect,[8],3.4%
same,Percent Effect,[9],6.4%
same,Percent Effect,[10],16.5%
same,Percent Effect,[11],-7.48%
CC(C)(C)c1nnc(CN2CCOC(Cn3cccn3)C2)o1 (stereo not drawn),Percent Effect,[1],-3.67%
same,Percent Effect,[2],15.2%
same,Percent Effect,[3],-3.73%
same,Percent Effect,[4],9.59%
same,Percent Effect,[5],5.38%
same,Percent Effect,[6],1.9%
same,Percent Effect,[7],5.16%
same,Percent Effect,[8],14.4%
same,Percent Effect,[9],5.42%
same,Percent Effect,[10],16.5%
same,Percent Effect,[11],-5.63%
CCS(=O)(=O)c1ccccc1N1CCC(NC(C)=O)CC1,Percent Effect,[1],-2.22%
same,Percent Effect,[2],21.6%
same,Percent Effect,[3],-1.79%
same,Percent Effect,[4],2.67%
same,Percent Effect,[5],-5.11%
same,Percent Effect,[6],-4.25%
same,Percent Effect,[7],-19.4%
same,Percent Effect,[8],11.3%
same,Percent Effect,[9],6.93%
same,Percent Effect,[10],13.4%
same,Percent Effect,[11],0.794%
Cn1ccnc1CN1C[C@@H](CN2CCC(CO)CC2)[C@@H](CO)C1,Percent Effect,[1],-7.42%
same,Percent Effect,[2],5.41%
same,Percent Effect,[3],-7.54%
same,Percent Effect,[4],7.63%
same,Percent Effect,[5],6.37%
same,Percent Effect,[6],-1.43%
same,Percent Effect,[7],17.4%
same,Percent Effect,[8],7.57%
same,Percent Effect,[9],1.59%
same,Percent Effect,[10],14.6%
same,Percent Effect,[11],-5.25%
